Results on 65 compounds are retold here after paper PMC4552634, “A New Set of Chemical Starting Points with Plasmodium falciparum Transmission-Blocking Potential for Antimalarial Drug Discovery” (PLoS ONE, 2015).

As a reminder, the % Inhibition is the change of the read-out against control, counted positive when it falls.

Screen size: about 13,000 compounds; about 3,200 (25%) showed an effect of 50% or more. This is one part of the list.

This assay deals with P. falciparum stage V gametocytes. The arrangement: BacTiter-Glo ATP luminescence viability of purified stage V gametocytes in 384-well plates, per cent inhibition versus DMSO. The settings on record: 48 h, 5 µM; inhibitor.
Consider `COc1cc(Cc2cnc(N)nc2N)cc(OCc2cccc(C(=O)O)c2)c1OC` [TCMDC-137888], for which the “% Inhibition” value is on record as -0.7108%. In the case of `Fc1cccc(COc2ccc(Nc3ncnc4ccc(C#C[C@H]5CCCN5)cc34)cc2Cl)c1` [TCMDC-135437], the “% Inhibition” value turned out to be -6.979%.

On to `CC(C)c1cc2c(ccc3nc(N)nc(N)c32)o1` [TCMDC-131930], for which the “% Inhibition” value was 25.15%. Then `Cc1cc(N(C)C2CCN(C)CC2)nc(Nc2ccc(Br)cc2)n1` [TCMDC-137015], with 43.74%. Next, `O=C(Nc1ccc(Cl)c(Cl)c1)Nc1ccc2nccc(N3CCNCC3)c2c1` [TCMDC-139452]: -0.1389%; `OC(CNC1CCCCC1)Cn1c2ccc(Br)cc2c2cc(Br)ccc21` (centres unmarked) [TCMDC-124059]: 90.2%; `COc1cc2nc(NCCCO)nc(Nc3ccc(Oc4ccccc4)cc3)c2cc1OC` [TCMDC-138255]: 110.2%. Then `O=C(Nc1ccc(F)c(F)c1)c1ccc(CN2CCCN(Cc3cccc(F)c3)CC2)cc1` [TCMDC-136389], with 9.307%; and `c1ccc(-n2cncn2)cc1` [TCMDC-124291], with 2.88%. Consider `COc1ccc2nccc([C@@H](O)CN3CCC(NC(=O)C(c4ccccc4C)N4CCC(Cc5ccccc5)CC4)CC3)c2c1` (some centres unmarked) [TCMDC-141102], for which the “% Inhibition” value is given as 2.818%.

Take `CC(=O)Nc1ccc(NC(=O)c2cc(-c3cc(Cl)ccc3O)n[nH]2)cc1` [TCMDC-125476]: the “% Inhibition” value worked out at 83.42%. Then `OC(CNCCCc1ccccc1)c1cc(OCc2ccccc2)cc(OCc2ccccc2)c1` (stereo not drawn) [TCMDC-132033], with 38.73%; and `C=CCn1c(Cc2ccccc2)nnc1Sc1ccc(C#N)c([N+](=O)[O-])c1` [TCMDC-135614], with 45.02%. Then `O=[N+]([O-])c1cccc(CNCC2CCN(Cc3ccc(C(F)(F)F)cc3)CC2)c1` [TCMDC-141209], with 21.63%. Next, `CC1(C)CCC(=Cc2ccc(Cl)cc2)CC1(O)Cn1ccnc1` (stereo not drawn) [TCMDC-125222]: 20.04%; `Cn1c(=O)c2nc(-c3ccc(Cl)cc3)nnc2n(CCCC#N)c1=O` [TCMDC-138537]: 18.59%. With `O=C(Nc1ccc(CCN2CCC(c3nc(COCC(F)(F)F)c(-c4ccccc4)o3)CC2)cc1)c1ccc(F)cc1` [TCMDC-131904], the “% Inhibition” value came to -33.25%. Next, `COc1ccc2nccc([C@@H](O)CN3CCC(NCc4ccc5c(c4)OCCO5)CC3)c2c1` [TCMDC-141123]: 9.641%; `Cc1ccc(Nc2nc(N/N=C/c3ccccc3[N+](=O)[O-])nc(Nc3ccc([N+](=O)[O-])cc3)n2)cc1C` [TCMDC-124207]: 32.01%; `N#Cc1cccc(Nc2nccc(Nc3ccc(Oc4ccccc4)cc3)n2)c1` [TCMDC-138558]: -36.77%. Next, `CCN(CC)CCOc1ccc(NC(=O)c2oc3ccccc3c2C=Cc2ccccc2)cc1` [TCMDC-132102]: 24.22%. As to `COc1ccc(CNc2ncnc3c2[nH]c2ccc(F)cc23)cc1` [TCMDC-124466], the “% Inhibition” value was 15.1%. Then `Cc1nc2nc(N)nc(N)c2c(C)c1Cc1ccccc1Br` [TCMDC-137242], with -1.627%; and `CCc1[nH]nc(C(=O)NC2CCN(CC3(c4ccc(OC)cc4)CCCCC3)CC2)c1C` [TCMDC-124840], with 100.4%; and `CCCC(=O)NC(c1cccs1)c1cc(Cl)c2cccnc2c1O` (centres unmarked) [TCMDC-123634], with 68.96%. Next, `Cc1cc(NC(=O)c2cccs2)ccc1OC1CCN(Cc2ccccc2)C1` (stereo not drawn) [TCMDC-133968]: -2.762%. Next, `O=c1[nH]ccc2nc(N[C@@H]3CCNC3)nc(Nc3ccc4c(c3)S(=O)(=O)CC4)c12` [TCMDC-135044]: 71.11%.

As to `CCC(CC)CN1C(=O)C(C)(c2ccccc2)N=C1N` (stereo not drawn) [TCMDC-137051], the “% Inhibition” value came to 1.821%. Next, `Cc1[nH]c2ccccc2c1C1=CCN(CC2CC2C(=O)c2ccccc2)CC1` (stereo not drawn) [TCMDC-136870]: 56.06%; `O=C(Nc1ccc(N2CCNCC2)cc1)c1ccn2ncc(-c3cccc(Cl)c3)c2n1` [TCMDC-132663]: 113.1%. Then `COc1ccc(CCNCCCCCCNCCc2cccc([N+](=O)[O-])c2)cc1OC` [TCMDC-131262], with 82.84%; and `COc1ccc2c(ccc3c2ncc2c(=O)n(-c4ccccc4)[nH]c23)c1` [TCMDC-142015], with 8.903%; and `CCOc1cc(C(=O)NCc2cccc(C(F)(F)F)c2)ccc1-c1nc2ccc(Cl)cc2[nH]1` [TCMDC-140902], with 11.85%. Then `CSc1sc(NC(=O)Nc2cccc(C(F)(F)F)c2)cc1C#N` [TCMDC-123772], with -46.48%; and `ON=C1CCc2cc(-c3nc(-c4ccc(OCCN5CCCCC5)cc4)[nH]c3-c3ccncc3)ccc21` [TCMDC-141174], with 1.604%. For the compound `Cc1cc(N[C@@H](CC(C)C)C(=O)Nc2ccccc2)nc(NCc2ccccc2C)n1` [TCMDC-134912], the “% Inhibition” value amounted to -40.4%. In the case of `CN1Cc2cc(NC(=O)/C=C/c3ccccc3Cl)ccc2C(C)(C)C1` [TCMDC-139315], the “% Inhibition” value turned out to be 78.19%. Next, `COc1ccc(-n2nc(C)c3c2NC(=O)CC3c2ccccc2OCc2ccc(F)cc2)cc1` (stereo not drawn) [TCMDC-124906]: 40.61%; `CCNc1cc(C(=O)N[C@@H](Cc2ccccc2)[C@H](O)CN[C@H]2CCc3ccccc32)cc(N2CCCC2=O)c1` [TCMDC-138917]: 52.85%.

Regarding `Cc1cccc2nc(-c3ccc(-c4cccc(NC(=O)CN5CCN(C)CC5)c4)s3)[nH]c12` [TCMDC-136988], the “% Inhibition” value is recorded as 20.22%. Then `Cl.c1ccc2c(Nc3ccc(Cc4ccc(Nc5c6ccccc6nc6ccccc56)cc4)cc3)c3ccccc3nc2c1` [TCMDC-137354], with 113.6%; and `Cc1cc(C)cc(OCC(O)CN(Cc2cc(Cl)cc(Cl)c2)C(=O)Nc2ccc([N+](=O)[O-])cc2)c1` (centres unmarked) [TCMDC-141478], with -6.134%. Next, `COc1ccc(C2CCN(C#N)C2)cc1OC1CCCC1` (centres unmarked) [TCMDC-131880]: 32.2%; `COc1ccc(Cn2ccc3c4c(N)nc(N)nc4ccc32)cc1` [TCMDC-139862]: 105.9%; `c1ccc(CN2CCCN(c3ccc4c(c3)CCN(Cc3ccc(-c5ncc[nH]5)cc3)CC4)CC2)cc1` [TCMDC-136549]: 6.085%.

With `CCN(CC)CC#Cc1ccc2[nH]c(C)c(Cl)c(=O)c2c1` [TCMDC-136162], the “% Inhibition” value is on record as 0.7622%. Next, `CCCn1c(Sc2ccc(C#N)c([N+](=O)[O-])c2)nnc1-c1ccc(OC)cc1` [TCMDC-135582]: 31.08%; `CC1CN(c2cnn(Cc3cccc(NC(=O)Nc4ccc(F)cc4[N+](=O)[O-])c3)c(=O)c2Cl)CC(C)N1` (centres unmarked) [TCMDC-141934]: 17.4%. As for `CCCc1c(Cl)cc(CNCCCNc2nc3ccncc3[nH]2)cc1Cl` [TCMDC-140509], the “% Inhibition” value is 47.86%. Regarding `Cc1cc(N2CCCC2)nc(Nc2ccc(NC(=O)C(C)(C)C)cc2)n1` [TCMDC-124716], the “% Inhibition” value is recorded as 77.07%. Next, `COc1cc2nc(NCC3CCCCC3)nc(NCc3ccccc3)c2cc1OC` [TCMDC-132014]: 59.54%. On to `Cc1ccc(NC(=O)NC2CCN(CCCCCNC(=O)C3CC3c3ccc(Cl)c(Cl)c3)CC2)cc1` (centres unmarked) [TCMDC-136247], for which the “% Inhibition” value turned out to be -44.45%. Next, `CN1CCCC1CCNC(=O)[C@H](CC1CCCCC1)NC(=O)c1ccc(O)c(-c2ccc(Cl)c(Cl)c2)c1` (some centres unmarked) [TCMDC-140855]: 48.17%.

As to `CC(C)NCc1ccc(-c2ccc(NC(=O)c3ccc(Cl)cc3)cc2)cc1` [TCMDC-132586], the “% Inhibition” value is 47.91%. `CCN(CC)CCOc1ccc(C(O)(C#CC(O)(c2ccc(OCCN(CC)CC)cc2)c2ccc([N+](=O)[O-])cc2)c2ccc([N+](=O)[O-])cc2)cc1` (centres unmarked) [TCMDC-137201]: the “% Inhibition” value is listed as 116.9%.

As to `COc1cc2ccccc2cc1CNCCCCCCNCc1cc2ccccc2cc1OC` [TCMDC-137955], the “% Inhibition” value turned out to be 4.122%. For the compound `CCCCCCCCCC(=O)NCC1CC(Br)=NO1` (centres unmarked) [TCMDC-137735], the “% Inhibition” value was determined as 4.616%. For `CN(C)c1ccc(NC(=O)Nc2ccnc3ccc(Br)cc23)cc1` [TCMDC-139326], the “% Inhibition” value is listed as -66.68%. With `O=C(Nc1cccc(-c2nn3ccccc3c2-c2ccnc(Nc3cccc(N4CCCC4=O)c3)n2)c1)c1cc(F)ccc1F` [TCMDC-135850], the “% Inhibition” value is 10.23%. Then `O=C(Cc1ccccc1)NC(CCN1CCC(O)(c2cccc(C(F)(F)F)c2)CC1)c1ccc(Cl)c(Cl)c1` (centres unmarked) [TCMDC-141711], with 14.28%. Next, `N#Cc1ccc(NC(=NCc2ccc(Cl)cc2Cl)Nc2cccc(Cl)c2Cl)c(O)c1` [TCMDC-140224]: -0.417%; `COc1cc(NC(=O)/C=C/c2cc(F)cc(F)c2F)cc(OCCN2CCC3(CC2)OCCO3)c1` [TCMDC-140933]: -20.54%; `O=C(Cc1cccc(O)c1)NCC(Cc1ccc(O)cc1)c1ccccc1` (centres unmarked) [TCMDC-138482]: 7.528%.

Turning to `CC(=O)Nc1ccc2[nH]cc(C3CCN(CC4CCC(NC(=O)/C=C/c5ccccc5Cl)CC4)CC3)c2n1` (centres unmarked) [TCMDC-140111], the “% Inhibition” value stood at 60.6%. Next, `COc1cc2ncnc(Nc3ccc4nc(-c5ccccc5)[nH]c4c3)c2cc1OC` [TCMDC-137191]: -26.1%.
